PubChem BioAssay (NCATS)
Inconclusive results are not listed. Where a call stands in place of a potency, no number is given. Calls of active or inactive are those of the source. The call rests on the fitted dose curve; in most records, active means well fitted inhibition curve with a large enough effect; inconclusive means small, poorly fitted or top-dose-only effect; inactive means no such curve, though single readings can be large or run the other way.

Experiment: qHTS assay for measurement of the activity of small molecule inhibitors on Zika virus induced Caspase-3 activity in human iPSC derived neural progenitor cells (hNPCs) (AID 1224857); further: nearly all actives have a fitted effect of over 65% in size
Settings: hNPCs ZIKV-induced caspase-3/7, Caspase-Glo luminescence, 6 h; series mostly up to 45.7 µM
Method in brief: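 Zika virus (2 FFU/cell) infection of human iPSC-derived NPCs, 6 h, following 1 h compound preincubation. Read-out: Caspase-Glo 3/7 luminescence.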

Row | Structure (SMILES) | Potency
1 | CCCCCCCCCCCCCCCC(=O)OC[C@@H](NC(=O)C(Cl)Cl)[C@H](O)c1ccc([N+](=O)[O-])cc1 | inactive
2 | Cn1cc(C[C@@H](N)C(=O)O)c2ccccc21 | inactive
3 | Cc1cc(-c2nnc3n2CCCCC3)c(C)n1-c1ccccc1 | inactive
4 | O=[N+]([O-])c1cn2c(n1)OC[C@@H](OCc1ccc(OC(F)(F)F)cc1)C2 | inactive
5 | N[C@H]1CN(c2c(F)cc3c(=O)c(C(=O)O)cn(C4C[C@@H]4F)c3c2Cl)CC12CC2 (some centres undefined) | inactive
6 | C=CC1=C(C(=O)O)N2C(=O)[C@@H](NC(=O)C(=NO)c3csc(N)n3)[C@H]2SC1 | inactive
7 | C[C@@H](Cc1cc2c(c(C(N)=O)c1)N(CCCO)CC2)NCCOc1ccccc1OCC(F)(F)F | inactive
8 | C[C@H]1COc2c(N3CCN(C)CC3)c(F)cc3c(=O)c(C(=O)O)cn1c23 | inactive
9 | C=CCNC1=C2C[C@@H](C)C[C@H](OC)[C@@H](O)[C@@H](C)C=C(C)[C@H](OC(N)=O)[C@@H](OC)C=CC=C(C)C(=O)NC(=CC1=O)C2=O | inactive
10 | CCNC(=O)c1cc2c(-c3cc(OCCN4CCCC4)c(Cl)cc3Cl)nc(N)nc2s1 | inactive
11 | COC(=O)[C@H](CCCN=C(N)N)NS(=O)(=O)c1ccc(C)cc1 | inactive
12 | CCCNS(=O)(=O)Nc1ncnc(OCCOc2ncc(Br)cn2)c1-c1ccc(Br)cc1 | inactive
13 | Cn1cc(C=CC(=O)c2cccc(F)c2)cc1C=CC(=O)NO | inactive
14 | C[C@@H]1CC[C@@]2(OC1)OC1CC3C4CC=C5CC(O)CCC5(C)C4CCC3(C)C1[C@@H]2C (some centres undefined) | inactive
